# Screening results (PubChem BioAssay)
# A selection: hits, their analogues and other compounds. The true share with any hit is near 12%.
# Sfp inh: inhibitors of Bacillus subtilis Sfp phosphopantetheinyl transferase; 3.5% of 310,000 active; Q9F4F7; Biochemical Sfp PPTase activity, qHTS; Potency, µM, inactives show largest response in the series, negative = inhibition, hits mostly inhibitors;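 further: the enzyme is Sfp with the accession as filed and its product quenches rhodamine fluorescence; 0% = enzyme reaction without inhibitor and -100% = no enzyme wells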
#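 After 15 min at room temperature with compound, 15 nM Sfp received 5 uM rhodamine-CoA plus 12.5 uM BHQ-2-ybbR (50 mM Hepes pH 7.6, 10 mM MgCl2). Rate came from the fluorescence difference over 30 min, ex 525/em 598 nm.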
# BAZ2B block: BAZ2B (human) inhibition. Q9UIF8. AlphaScreen BAZ2B-H3K14Ac peptide displacement. Potency, µM (highest dose often 114 µM), for the others: at the highest dose activity change, negative = inhibition, usual class: inhibitors. 4.4% of 360,000 active. AID 504333; further: on the % scale 0 is the no-effect control and ±100 the full control effect; nearly all actives have a fitted effect of over 60% in size
#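 Inhibition is scored as reduced AlphaScreen emission. The BAZ2B/b-H3(5-23)K14Ac complex (50 nM each) in PBS pH 7.4, 0.01% Tween-20 meets compound (up to 110 uM) for 30 min at RT before bead addition.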
# L3MBTL1 inh: blocks human L3MBTL1; AlphaScreen L3MBTL1–H3K9me1 peptide binding; Potency, µM (highest dose often 57.1 µM), for inactives: at the highest dose activity, negative = inhibition, most hits filed as inhibitors; AID 485360; Q9Y468; 0.66% of 230,000 active; further: on the % scale 0 is the no-effect control and ±100 the full control effect; nearly all actives have a fitted effect of over 60% in size
#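 Read-out is AlphaScreen signal from streptavidin donor and nickel chelate acceptor beads (10 ug/mL final each) bridging L3MBTL1 (50 nM) and biotinylated K9-monomethylated H3(1-15) peptide (75 nM), after 30 min compound exposure at room temperature.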
# HP1b binding inh: blocks HP1-beta chromodomain binding to methylated histone tails; P83916; AlphaScreen HP1-beta / biotin-H3K9me3 peptide binding; Potency, µM (series often up to 114 µM), inactives show at the top dose activity change, negative = inhibition, hits mostly inhibitors; 0.56% of 390,000 active; further: nearly all actives have a fitted effect of over 70% in size
# Target sequence (P83916 whole entry, looked up): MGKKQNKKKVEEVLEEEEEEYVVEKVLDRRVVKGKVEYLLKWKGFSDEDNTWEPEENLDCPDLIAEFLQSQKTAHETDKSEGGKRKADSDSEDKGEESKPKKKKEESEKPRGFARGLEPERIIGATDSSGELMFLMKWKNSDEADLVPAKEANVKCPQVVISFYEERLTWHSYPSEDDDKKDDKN
#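 AlphaScreen: HP1-beta (50 nM) preformed 30 min with biotin-H3(1-18)K9me3 peptide (50 nM) in PBS pH 7.4, 0.01% Tween-20. Compound added for 30 min at RT, then streptavidin donor/nickel chelate acceptor beads (10 ug/mL) for 30 min.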
# G9a inh: G9a (human) methyltransferase inhibition; Q96KQ7; G9a H3K9 monomethylation, AlphaScreen, 2 h; Potency, µM (highest dose often 102 µM), inactives show top-dose activity, negative = inhibition, actives largely listed as inhibitors; 8.8% of 350,000 active; further: on the % scale 0 is the no-effect control and ±100 the full control effect; nearly all actives have a fitted effect of over 75% in size
# Target sequence (Q96KQ7 913-1193 limits assumed): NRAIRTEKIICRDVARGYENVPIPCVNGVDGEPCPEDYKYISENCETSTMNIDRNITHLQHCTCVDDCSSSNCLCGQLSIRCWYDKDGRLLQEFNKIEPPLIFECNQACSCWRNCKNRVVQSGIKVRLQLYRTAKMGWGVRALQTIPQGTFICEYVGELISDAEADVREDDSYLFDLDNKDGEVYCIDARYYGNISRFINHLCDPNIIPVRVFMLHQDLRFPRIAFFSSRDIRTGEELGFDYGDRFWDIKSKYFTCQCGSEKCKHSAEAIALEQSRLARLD
#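 Compounds were preincubated with 20 nM G9a for 15 min, after which biotinylated H3K9 peptide (500 nM) and SAM (20 uM) started a 2 h room-temperature reaction. Monomethylated product was quantified by antibody-based AlphaScreen chemiluminescence.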
# JMJD2A Tudor inh: blocks the human JMJD2A Tudor domain | O75164 | AlphaScreen JMJD2A-Tudor / H3K4me3 peptide binding | Potency, µM (titrated, usually from 114 µM), for the others: top-dose activity change, negative = inhibition, most hits filed as inhibitors | 4.4% of 390,000 active; further: on the % scale 0 is the no-effect control and ±100 the full control effect; nearly all actives have a fitted effect of over 50% in size
# An asterisk follows results filed as active; ? = inconclusive; . = no result given; [ ] = remark or other dose. The call rests on the fitted dose curve; in most records, active means well fitted curve in the direction sought with a large enough effect; inconclusive means small, poorly fitted or top-dose-only effect, or another doubt; inactive means no such curve, though single readings can be large; an effect the other way counts as inactive or inconclusive. Potency means the concentration at half of the fitted maximal effect.
SMILES,Sfp inh,BAZ2B block,L3MBTL1 inh,HP1b binding inh,G9a inh,JMJD2A Tudor inh
CCC(=O)N1CCc2cc(Br)cc(S(=O)(=O)CCC(=O)NCc3ccccc3)c21,.,2.0%,.,24.7%,5.3%[59 µM],-5.1%
Cc1cccc(-c2nc3scc(CCNS(=O)(=O)c4ccc(F)cc4C)n3n2)c1,.,0.5%,.,32.8%,-21.1%[59 µM],-15.9%
Cc1ccc2c(cnn2C(=O)CCC(=O)NCc2cccc(Cl)c2)c1,-23.5%,11.1%,0.2%,29.2%,44.7µM*,-14.8%
Clc1cccc(CNCCCSc2nnnn2-c2ccccc2)c1,.,0.5%,.,39.5%,-4.1%[59 µM],-28.5%
CC12CCC(C(=O)NCc3ccco3)(OC1=O)C2(C)C (stereo unspecified),16.2%,-29.6%,.,9.1%,-23.2%[12.7 µM],-13.5%
COc1ccc(-c2nc(SCC(=O)Nc3nccs3)c(-c3ccc(Cl)cc3)[nH]2)cc1,2.1%,-0.5%,-13.5%,24.7%,-28.0%,-24.6%
O=c1[nH]c2ccc(S(=O)(=O)N3CCN(S(=O)(=O)c4c(F)cccc4F)CC3)cc2[nH]c1=O,.,.,.,.,.,-30.1%
COc1ccc(Oc2ncc3ncc(=O)n(Cc4cccs4)c3n2)cc1,21.1%,.,.,.,0.8%[12.7 µM],.
Cc1c(NC(=S)NC(=O)c2ccc(-c3ccc(Cl)cc3)o2)cccc1C(=O)O,-28.9%,-26.7%,.,8.6%,44.7µM*,-21.7%
CNc1oc(-c2cccs2)nc1S(=O)(=O)c1ccccc1,19.5%,-32.3%,-3.0%,13.3%,?,-17.5%
COc1ccccc1-c1c(C)nn2c(C(F)(F)F)cc(-c3ccccc3)nc12,.,?,.,-7.4%,8.91µM*,-34.0%
COc1ccc(-n2cc(CNCc3cccnc3)c(-c3cccc(F)c3)n2)cc1,13.8%,-37.1%,-8.8%,5.0%,-1.2%[12.7 µM],-22.8%
N#CCCN1CCCc2cc(N=Nc3ccc(C(F)(F)F)cc3)ccc21,8.1%,5.62µM*,?,11.2µM*,.,12.6µM*
CCN(C(=O)Cn1nc(Cc2ccncc2)c2ccccc2c1=O)c1cccc(Cl)c1,.,-14.9%,.,22.7%,-5.6%[59 µM],-25.2%
Cn1c(SCc2n[nH]c(=S)o2)nnc1-c1ccccc1,-12.9%,1.3%,4.1%,29.9%,?,?
c1nc(NCc2ccc3c(c2)OCO3)c2cc(-c3ccoc3)ccc2n1,.,50.1µM*,-5.5%,11.8%,-0.2%[12.7 µM],-22.9%
CCc1ccc(N(CC)C(=O)c2sc3nc4n(c(=O)c3c2C)CCCC4)cc1,.,25.1µM*,.,24.8%,15.8µM*,79.4µM*
Cc1ccc(NC(=O)C2=CCN(S(=O)(=O)c3ccc(F)cc3)CC2)c(C)c1,31.9%,-0.2%,3.8%,48.4%,?,-7.6%
CCOc1ccccc1NC(=O)C1CCN(S(=O)(=O)c2cccc3nonc23)CC1,.,4.9%,.,21.3%,-7.2%[59 µM],-14.0%
O=C(Nc1ccc(S(=O)(=O)N2CCCC2)cc1)c1cncc(Br)c1,.,8.1%,5.9%,24.2%,-1.8%[59 µM],-17.4%
O=C(Cc1ccc(NC(=O)N2CCCCc3ccccc32)cc1)NCc1ccccc1Br,.,-18.1%,.,23.3%,-2.5%[59 µM],-14.3%
Cc1nc2sc(C(c3ccc(F)cc3)N3CCOCC3)c(O)n2n1 (stereo unspecified),7.1%,7.3%,6.5%,30.0%,0.2%[12.7 µM],-1.9%
Cc1cc(OCC(=O)N2CCCC2)cc(C)c1Cl,0.5%,12.4%,.,39.2%,1.26µM*,12.9%
CCNC(=S)NCc1ccc2[nH]c(C)cc2c1,-11.9%,?,-8.4%,-16.0%,50.1µM*,?
Cc1noc(C)c1-c1ccc2ncnc(Nc3ccc(F)cc3)c2c1,6.2%,.,.,.,21.4%[0.501 µM],.
SMILES,Sfp inh,BAZ2B block,L3MBTL1 inh,HP1b binding inh,G9a inh,JMJD2A Tudor inh
O=C(CNCc1ccccc1Cl)Nc1ccc(C(=O)N2CCCCC2)cc1,?,22.4µM*,.,?,5.62µM*,?
Cn1cccc1Cc1nnc(SCC(=O)N2CCCCCC2)n1CCc1ccccc1,-8.6%,-35.2%,.,43.7%,50.1µM*,-19.0%
COc1ccc2[nH]c(N=Nc3ccccc3C)c(O)c2c1,-10.4%,?,-6.9%,-12.4%,12.6µM*,44.7µM*
COc1cccc(NC(=O)Cn2nc(-c3ccncc3)ccc2=O)c1,.,-6.6%,.,10.7%[57 µM],13.1%[59 µM],-6.1%
O=[N+]([O-])c1ccc(CN2CCSCC2)cc1,-27.0%,70.8µM*,1.7%,25.1µM*,25.1µM*,1.58µM*
CCOC(=O)c1ccc(NC(=O)c2c(-c3c(F)cccc3Cl)noc2C)cc1,.,-11.4%,.,44.8%,-12.9%[59 µM],-4.5%
COc1ccc([C@H]2[C@H](C(=O)C(C)(C)C)N3N=Cc4ccccc4C3[C@]23N=C(c2ccccc2)OC3=O)cc1 (stereo partly specified),-0.6%,?,-6.8%,7.0%,.,-31.1%
COc1ccc(C2CC(c3ccccc3)=NN2C(=S)Nc2ccccc2)cc1 (stereo unspecified),12.6%,?,-18.3%,20.3%,?,-27.8%
Cc1ccc(-c2nc3scc(CCNS(=O)(=O)c4ccc(C)c(C)c4)n3n2)cc1,.,-0.7%,.,29.7%,1.6%[59 µM],-17.9%
Oc1c(C=NCc2ccncc2)sc2ccccc12,28.2µM*,?,.,-22.3%,?,-19.1%[11.4 µM]
O=C(CSc1ccc([N+](=O)[O-])cn1)Nc1ccc2c(c1)OCO2,5.9%,?,.,-11.1%,44.7µM*,-22.6%
CCC(C)NC(=O)c1nn(-c2ccc(C)cc2)nc1CO (stereo unspecified),.,2.9%,.,9.4%,6.1%[59 µM],-19.8%
O=C(CCl)Nc1ccc(N=Nc2ccccc2)cc1,?,39.8µM*,-19.1%,1.0%,?,?
COc1cc(NC(=O)CN2CCN(CC(=O)Nc3ccccc3OC)CC2)cc(OC)c1,10.8%,-0.9%,.,32.7%,44.7µM*,-18.1%
COC(=O)C1=C(C)NC(=O)NC1c1ccc(-c2ccccc2Cl)o1 (stereo unspecified),-20.2%,11.2%,36.3%,-9.9%,?,-23.3%[11.4 µM]
COc1cc(/C=N/Nc2ccccn2)ccc1O,?,-31.2%,-16.9%,25.1%,?,-10.6%
O=C(CCS(=O)(=O)c1ccccc1)Nc1ncc([N+](=O)[O-])s1,9.5%,-0.7%,.,6.6%,44.7µM*,-5.5%
COC(=O)C1=C(C)NC(=O)/C1=C\c1cc(C)n(-c2ccccc2F)c1C,-13.2%,44.7µM*,-10.3%,-9.5%,.,-33.2%
Cc1cn2c(=O)cc(COc3ccc(C(C)(C)C)cc3)nc2s1,.,-4.8%,.,37.2%,8.7%[59 µM],-12.9%
O=C(CCC1N=C2c3ccccc3N=C(SCc3ccc(F)cc3)N2C1=O)NCCc1ccccc1 (stereo unspecified),.,10.5%,.,75.0%,-0.2%[59 µM],-29.0%
COc1cc(C)ccc1OCCSc1nc(-c2cccc(C)c2)nc2cc(=O)[nH]n12,.,-10.5%,.,26.0%,31.0%[59 µM],-19.8%
O=C1NCCCCC1NC1CC(=O)N(c2ccccc2)C1=O (stereo unspecified),0.3%,-5.8%,-0.5%,34.0%,-31.0%[59 µM],-7.2%
CCN(CC)S(=O)(=O)c1ccc2c(c1)nc(SCn1nnc3ccccc3c1=O)n2CC,2.8%,12.5%,.,18.0%,44.7µM*,-10.8%
CCc1cc2c(=O)n(CCCOC)c(SCC(=O)Nc3oc(C)c4c(C)n[nH]c(=O)c34)nc2s1,.,5.0%,10.1%,29.6%,56.2µM*,-9.9%
CCOC(=O)c1c(C)[nH]c(C)c1S(=O)(=O)N(C)CC(=O)Nc1cccc(C(F)(F)F)c1,.,-1.9%,.,8.2%,-1.3%[59 µM],-5.8%
CC(=O)c1c[nH]c(C(=O)Nc2ccc(N3CCCCCC3)cc2)c1,.,35.5µM*,-18.2%,?,-11.6%[2.33 µM],35.5µM*
